# From PubChem BioAssay (EPA / NIEHS)
# Where “and” joins values, the source holds several entries; their conditions need not be identical. Equal values may be shown once. Records with an inconclusive call do not appear. Where a structure was tested more than once in an assay, its records may differ in their call. Calls of active or inactive are those of the source. How the source made its calls, unless noted: active means hit-call score of the fitted dose curve at least 0.9, where 1 is the maximum; inactive means score below 0.9.
# Key:
# [1] = CCTE_Shafer_MEA_dev_burst_duration_mean: CCTE's Neural Network Formation Assay for Mean Burst Duration, Shafer Lab (AID 2284045);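 further: curve fitted for loss meaning shorter burst duration than DMSO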
# Summary of the method: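 Primary rat cortical neurons on PEI-coated 16-electrode MEA wells, exposed from plating through day 12 with compound renewed at DIV 5 and 9; spontaneous activity recorded days 5, 7, 9, 12. Well-mean burst duration collapsed as trapezoidal AUC, fitted for loss versus DMSO.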
# [2] = CCTE_Shafer_MEA_dev_interburst_interval_mean: CCTE's Neural Network Formation Assay for Mean Interburst Interval, Shafer Lab (AID 2284046);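 further: well-mean interburst interval of bursting electrodes as AUC over four recording days; curve fitted for decrease in interburst interval relative to DMSO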
# Summary of the method: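 Rat cortical neurons, 1.5 x 10^5 cells/well, 48-well MEA; compound from day 0 through DIV 12, media and treatment renewed DIV 5/9. Recordings DIV 5, 7, 9, 12; well-mean interburst interval → trapezoidal AUC, loss direction vs DMSO.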
# [3] = CCTE_Shafer_MEA_dev_inter_network_spike_interval_mean: CCTE's Neural Network Formation Assay for Mean Inter-network Spike Interval, Shafer Lab (AID 2284047);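 on AC50: potency for a decrease in mean inter-network spike interval below DMSO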
# Summary of the method: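 Primary rat cortical neurons on PEI-coated 48-well MEAs (16 electrodes/well) were exposed from plating day 0 to DIV 12, with dosing renewed at DIV 5 and 9. Recordings at DIV 5, 7, 9, 12 were collapsed by trapezoidal AUC, loss-of-signal fit vs DMSO.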
# [4] = CCTE_Shafer_MEA_dev_network_spike_number: CCTE's Neural Network Formation Assay for Number of Network Spikes, Shafer Lab (AID 2284048);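 further: synchronized bursts across electrodes counted on days 5 7 9 12 and integrated as AUC; fit as a loss of signal meaning fewer network spikes than DMSO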
# Summary of the method: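 Primary rat cortical neurons were seeded at 1.5 x 10^5 cells/well on PEI-coated 16-electrode MEA wells with laminin, exposed from plating day 0, compound renewed at DIV 5 and 9. Network spikes were recorded on days 5, 7, 9, 12 and summarized as trapezoidal AUC versus DMSO.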
# [5] = CCTE_Shafer_MEA_dev_network_spike_peak: CCTE's Neural Network Formation Assay for Mean Number of Electrodes in Network Spike, Shafer Lab (AID 2284049);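 further: fitted for loss of signal meaning fewer electrodes in network spikes than DMSO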
# Summary of the method: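 Continuous 12-day exposure of rat cortical cultures, starting at plating, on MEA plates. Endpoint: electrodes participating in network-spike peaks, AUC across DIV 5–12, DMSO as negative control.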
# [6] = CCTE_Shafer_MEA_dev_spike_duration_mean: CCTE's Neural Network Formation Assay for Mean Spike Duration, Shafer Lab (AID 2284051);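 further: mean network spike duration pooled as area under curve over DIV 5 to 12 recordings; potency for a decrease in mean network spike duration versus DMSO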
# Summary of the method: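 Rat cortical primary cultures, 48-well MEA (16 electrodes/well); compound from plating, renewed DIV 5, 9. Network spike duration (AxIS adaptive detector) recorded DIV 5/7/9/12, combined as trapezoidal AUC; loss direction vs DMSO.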
# [7] = CCTE_Shafer_MEA_dev_network_spike_duration_std: CCTE's Neural Network Formation Assay for Standard Deviation of Network Spike Duration, Shafer Lab (AID 2284052);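 further: area under curve of spike duration SD across recording days 5 to 12; hits are decreases in network spike duration SD versus DMSO vehicle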
# Summary of the method: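 Rat cortical cultures, 1.5 x 10^5 cells/well, exposed continuously from plating to DIV 12 with media/compound renewal at DIV 5, 9. Spontaneous activity recorded DIV 5/7/9/12, AxIS adaptive spike detector; AUC across days; negative direction vs DMSO.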
# [8] = CCTE_Shafer_MEA_dev_per_network_spike_spike_number_mean: CCTE's Neural Network Formation Assay for Mean Number of Spikes in a Network Spike, Shafer Lab (AID 2284053);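 further: fitted as decrease in spikes per network spike relative to DMSO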
# Summary of the method: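 Rat cortical primary cultures on 48-well MEA; compound from day 0, re-dosed with full media change DIV 5, 9. Recorded DIV 5, 7, 9, 12; spikes in 0.05 s window at network-spike peak ÷ total network spikes; AUC; loss vs DMSO.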
# [9] = CCTE_Shafer_MEA_dev_per_network_spike_spike_percent: CCTE's Neural Network Formation Assay for Percent of Spikes in a Network Spike, Shafer Lab (AID 2284054)
# Summary of the method: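 Primary rat cortical neurons on 16-electrode MEA wells (PEI-coated, laminin at plating), exposed from day 0 with renewal at DIV 5 and 9; spikes within 0.05 s of network-spike peaks over total spikes, AUC across days 5, 7, 9, 12.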
# [10] = CCTE_Shafer_MEA_dev_LDH: CCTE's Lactate Dehydrogenase Assay for Cytotoxicity in the Neural Network Formation Assay, Shafer Lab (AID 2284068; active means hit-call score of the fitted dose curve at least 0.9, where 1 is the maximum;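 further: exposure for twelve days from plating with re-dosing on DIV 5 and 9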)
# Summary of the method: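 Rat cortical primary neurons, MEA culture; dosing day 0–12, full medium plus compound exchange DIV 5, 9. Read-out: LDH enzyme activity, spectrophotometric. DMSO = negative control/baseline; signal loss → cytotoxicity.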
# [11] = CCTE_Shafer_MEA_dev_AB: CCTE's Alamar Blue Assay for Cytotoxicity in the Neural Network Formation Assay, Shafer Lab (AID 2284083; active means hit-call score of the fitted dose curve at least 0.9, where 1 is the maximum;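 further: resazurin reduction fluorescence as viability of cultured neurons; twelve days of exposure from plating with re-dosing on DIV 5 and 9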)
# Summary of the method: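 Rat cortical primary cultures, 1.5 x 10^5 cells/well on MEA; continuous compound exposure over 12 days of network development, re-dosed with full medium change DIV 5 and 9. Alamar Blue fluorescence; loss of signal = cytotoxicity vs DMSO baseline.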
# [12] = CCTE_Shafer_MEA_acute_LDH: CCTE's Lactate Dehydrogenase Assay for Cytotoxicity in the Neural Acute Assay, Shafer Lab (AID 2284086; active means hit-call score of the fitted dose curve at least 0.9, where 1 is the maximum;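 further: active means LDH release rises above DMSO vehicle level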)
# Summary of the method: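 Rat cortical neurons cultured on microelectrode arrays; baseline 40-min recording, compound added, second 40-min recording; medium then sampled for released LDH (colorimetric kit, 490 nm). DMSO = negative control.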
# [13] = CCTE_Shafer_MEA_dev_mutual_information_norm: CCTE's Neural Network Formation Assay for Mutual Information Normalization, Shafer Lab (AID 2284091);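 further: mutual information between electrodes summarised as area under curve across four recording days; potency is for a decrease in mutual information relative to DMSO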
# Summary of the method: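 Rat cortical cultures, 48-well MEA, continuous exposure DIV 0–12 with full media/compound change DIV 5 and 9. Readout: inter-electrode mutual information, AxIS adaptive spike detection; AUC across DIV 5/7/9/12 recordings; DMSO baseline, negative fitting direction.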
# [14] = CCTE_Shafer_MEA_dev_correlation_coefficient_mean: CCTE's Neural Network Formation Assay for Mean Correlation Coefficient, Shafer Lab (AID 2284093);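 further: well mean pairwise spike train correlation integrated as AUC over recording days 5 to 12; potency fitted for loss of correlation relative to DMSO vehicle wells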
# Summary of the method: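 Rat cortical cultures, 1.5 x 10^5 cells/well, dosed from day 0 for 12 days. Spontaneous spikes recorded DIV 5/7/9/12; electrode-pair correlation coefficients averaged, AUC taken. Fit in loss direction vs DMSO.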
# [15] = CCTE_Mundy_HCI_Cortical_Synap_Neur_Matur_NeuriteSpotCountPerNeuriteLength: CCTE's Synaptogenesis and Neurite Maturation Assay in rat cortical cells for Neurite Spot Count per Neurite Length, Mundy Lab (AID 2284210)
# Summary of the method: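 Rat primary cortical cultures, glia arrested with AraC at DIV 5, were dosed with media change at DIV 7 and fixed at DIV 12. Synaptophysin puncta per MAP2-labelled neurite length were quantified by high-content imaging versus DMSO.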
# [16] = CCTE_Mundy_HCI_Cortical_NOG_NeuriteLength: CCTE's Neurite Outgrowth Assay in rat cortical cells for Neurite Length, Mundy Lab (AID 2284213);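 further: neurites imaged about 48 to 50 h after chemical exposure began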
# Summary of the method: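 Neurite length was read by high-content imaging of βIII-tubulin-labelled neurites in rat primary cortical cultures. Activity was fitted relative to DMSO.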
# [17] = CCTE_Mundy_HCI_Cortical_Synap_Neur_Matur_NeuriteSpotCountPerNeuron: CCTE's Synaptogenesis and Neurite Maturation Assay in rat cortical cells for Neurite Spot Count per Neuron Count, Mundy Lab (AID 2284215)
# Summary of the method: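 Rat primary cortical cells received AraC at DIV 5, then chemicals with a media change at DIV 7, and were fixed at DIV 12. Synaptophysin puncta on MAP2-stained neurites per neuron were counted by high-content imaging, fitted relative to DMSO.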
# [18] = CCTE_Mundy_HCI_Cortical_Synap_Neur_Matur_SynapseCount: CCTE's Synaptogenesis and Neurite Maturation Assay in rat cortical cells for Synapse Count, Mundy Lab (AID 2284218)
# Summary of the method: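 Primary rat cortical culture; AraC DIV 5 to arrest glia; compound + media change DIV 7; terminated DIV 12. PFA/Hoechst fix, anti-MAP2 + anti-synaptophysin immunostain; HCI synapse count/neuron; DMSO = baseline.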
# [19] = CCTE_Mundy_HCI_hN2_NOG_NeuriteCount: CCTE's Neurite Outgrowth Assay in human hN2 cells for Neurite Count, Mundy Lab (AID 2284219; active means hit-call score of the fitted dose curve at least 0.9, where 1 is the maximum)
# Summary of the method: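 In this morphology assay, hNP1-derived neurons received test chemical 2 h post-plating and were fixed two days later in warm paraformaldehyde/sucrose containing Hoechst 33342. Neurites, labelled by rabbit anti-βIII-tubulin (1:800) and Alexa Fluor-488 (1:500), were counted automatically.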
# [20] = CCTE_Mundy_HCI_hN2_NOG_NeuriteLength: CCTE's Neurite Outgrowth Assay in human hN2 cells for Neurite Length, Mundy Lab (AID 2284220; active means hit-call score of the fitted dose curve at least 0.9, where 1 is the maximum)
# Summary of the method: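 Using βIII-tubulin immunofluorescence and Hoechst nuclear counterstain, this component quantifies neurite length in hNP1-derived neurons.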
# [21] = CCTE_Mundy_HCI_hN2_NOG_NeuronCount: CCTE's Neurite Outgrowth Assay in human hN2 cells for Neuron Count, Mundy Lab (AID 2284221; active means hit-call score of the fitted dose curve at least 0.9, where 1 is the maximum)
# Summary of the method: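 Read-out is the number of betaIII-tubulin-positive neurons imaged by automated high-content analysis, with DMSO as negative control.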
# [22] = CCTE_Mundy_HCI_Cortical_Synap_Neur_Matur_CellBodySpotCount: CCTE's Synaptogenesis and Neurite Maturation Assay in rat cortical cells for Cell Body Spot Count, Mundy Lab (AID 2284223)
# Summary of the method: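 Rat primary cortical cultures received AraC at DIV 5 to arrest glia, were dosed with chemical at DIV 7 with media change, and were fixed at DIV 12 (288.33 h). Synaptophysin puncta on MAP2-positive cell bodies per neuron were counted by high-content imaging versus DMSO.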
# [23] = CCTE_Mundy_HCI_hNP1_Pro_ResponderAvgInten: CCTE's Proliferation Assay in human neuroprogenitor cells, Mundy Lab (AID 2284224; active means hit-call score of the fitted dose curve at least 0.9, where 1 is the maximum;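 further: human neural progenitor cells hNP1 derived from WA09 embryonic stem cells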)
# Summary of the method: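 Human neuroprogenitors (hNP1, WA09 lineage) receive test chemical after 40 to 44 hours of attachment. A four-hour BrdU pulse begins twenty hours later, followed by fixation and high content imaging; signal is referenced to DMSO controls.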
# [24] = CCTE_Mundy_HCI_Cortical_NOG_NeuronCount: CCTE's Neurite Outgrowth Assay in rat cortical cells for Neuron Count, Mundy Lab (AID 2284236; active means hit-call score of the fitted dose curve at least 0.9, where 1 is the maximum;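 further: neurons counted by imaging betaIII-tubulin and Hoechst stained cortical cells; cells exposed to compound for about 48 hours before fixation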)
# Summary of the method: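 Read-out: neuron number by high-content imaging of betaIII-tubulin (Alexa Fluor-488) and Hoechst-labelled rat primary cortical cells.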
# [25] = CCTE_Mundy_HCI_hNP1_Casp3_7: CCTE's Caspase-Glo 3/7 Assay in human neuroprogenitor cells for Apoptosis, Mundy Lab (AID 2284240)
# Summary of the method: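 Neuroepithelial-lineage stem cells from WA09 embryonic cells were treated with chemicals after 40–44 h of culture. Twenty-four hours later, caspase-3/7 activation was detected luminescently after a 30 min room-temperature reagent step, with DMSO as baseline.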
# [26] = CCTE_Mundy_HCI_Cortical_Synap_Neur_Matur_NeuronCount: CCTE's Synaptogenesis and Neurite Maturation Assay in rat cortical cells for Neuron Count, Mundy Lab (AID 2284242; active means hit-call score of the fitted dose curve at least 0.9, where 1 is the maximum;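 further: hits reduce neuron count versus DMSO baseline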)
# Summary of the method: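 Neuron number was scored by automated high-content imaging of Hoechst- and MAP2-labelled rat primary cortical cells. Glial growth was arrested with AraC at DIV 5, compounds were applied from DIV 7, and cultures ended at DIV 12.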
smiles,measurement,setting,value
CN(C)C(=O)C(CCN1CCC(O)(c2ccc(Cl)cc2)CC1)(c1ccccc1)c1ccccc1,AC50,[1],185 nM (active) and 33.1 nM (active) and 526 nM (active)
same,AC50,[2],581 nM (active) and 249 nM (active) and 2.56 µM (active)
same,AC50,[3],3 nM (active) and 2.62 µM (active)
same,outcome,[3],inactive
same,AC50,[4],32.8 nM (active) and 102 nM (active) and 172 nM (active)
same,AC50,[5],612 nM (active) and 41.5 nM (active) and 1.81 µM (active)
same,AC50,[6],511 nM (active) and 18.7 nM (active) and 1.15 µM (active)
same,AC50,[7],262 nM (active) and 11.6 nM (active) and 736 nM (active)
same,AC50,[8],766 nM (active) and 44.5 nM (active) and 2.52 µM (active)
same,AC50,[9],2.31 µM (active) and 276 nM (active) and 2.68 µM (active)
same,AC50,[10],4.19 µM (active) and 2.7 µM (active) and 2.94 µM (active)
same,AC50,[11],5.74 µM (active) and 5.44 µM (active) and 5.02 µM (active)
same,outcome,[12],inactive
same,AC50,[13],112 nM (active) and 60.7 nM (active) and 621 nM (active)
same,AC50,[14],1.35 µM (active) and 766 nM (active) and 2.54 µM (active)
same,AC50,[15],14.9 µM (active)
same,AC50,[16],6.63 µM (active)
same,AC50,[17],3 µM (active)
same,AC50,[18],3.43 µM (active)
same,AC50,[19],16 µM (active)
same,AC50,[20],15.8 µM (active)
same,AC50,[21],13.9 µM (active)
same,AC50,[22],16.9 µM (active)
same,AC50,[23],50 µM (active)
same,AC50,[24],12.9 µM (active)
same,AC50,[25],16.5 µM (active)
same,AC50,[26],8.36 µM (active)
